Shown is part of a subset that was picked to be rich in hits.
FBPA Giardia inh = Giardia lamblia aldolase inhibition; A8B2U2; purified Giardia FBPA; Potency, µM (doses to about 59.6 µM), for the others: top-dose activity, negative = inhibition, most hits filed as inhibitors; actives 0.71% (n = 290,000); AID 2451; further: potency means the concentration at half of the fitted maximal effect; on the % scale 0 is the no-effect control and ±100 the full control effect; nearly all actives have a fitted effect of over 55% in size
Target sequence (A8B2U2 whole entry, looked up): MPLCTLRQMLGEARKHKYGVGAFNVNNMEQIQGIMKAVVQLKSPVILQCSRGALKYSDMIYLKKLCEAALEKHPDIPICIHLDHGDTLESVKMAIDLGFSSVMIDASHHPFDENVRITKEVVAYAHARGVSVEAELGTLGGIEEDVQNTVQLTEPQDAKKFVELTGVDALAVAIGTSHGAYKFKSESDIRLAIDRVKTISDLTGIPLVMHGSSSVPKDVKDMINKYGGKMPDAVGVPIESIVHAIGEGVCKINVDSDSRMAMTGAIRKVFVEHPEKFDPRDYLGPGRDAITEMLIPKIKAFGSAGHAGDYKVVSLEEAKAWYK
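Giardia FBPA (40 nM reagent) was preincubated 10 min at RT with compound (up to 57.5 uM final), then substrate plus GAPDH/TPI/NAD/arsenate coupling system with diaphorase/resazurin was added; resorufin fluorescence (525/598 nm) was read after 20 min.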
LmPK inh = inhibitors of Leishmania mexicana pyruvate kinase. purified LmPK, Kinase-Glo ATP luminescence, 1 h. actives 0.37% (n = 290,000). Q27686. Potency, µM (doses to about 57.5 µM), inactives show top-dose activity change, negative = inhibition, hits mostly inhibitors. AID 1721; further: potency means the concentration at half of the fitted maximal effect; on the % scale 0 is the no-effect control and ±100 the full control effect
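Purified LmPK (0.1 nM) with 0.5 mM PEP and 0.1 mM ADP in imidazole buffer pH 7.2 with MgCl2/KCl, 1 h at room temperature. ATP formed was read by luciferase luminescence and normalized to no-enzyme and uninhibited controls.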
Cycloheximide cs = counter-screen hit for Shiga toxin inhibitors, cycloheximide | actives 12% (n = 300,000) | max response, % | cell reporter, cycloheximide protein synthesis inhibition counterscreen | AID 2314; in the data active means max response mostly above about 13%, no sharp cut-off; inactive means mostly below about 14%; further: read at 38.3 µM for the half of the compounds with a filed dose; 0% is about no effect
Tb PYK inh = inhibitors of Trypanosoma brucei pyruvate kinase; Q57TT1; TbPYK enzyme, Kinase-Glo Plus ATP luminescence, 45 min; Potency, µM (doses to about 76.8 µM), for the others: top-dose activity, negative = inhibition, hits mostly inhibitors; actives 0.12% (n = 410,000); AID 624173; further: potency means the concentration at half of the fitted maximal effect; on the % scale 0 is the no-effect control and ±100 the full control effect; nearly all actives have a fitted effect of over 50% in size
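T. brucei PYK with substrate was exposed to pin-transferred compounds across a concentration series, then started with 130 uM ADP (final). After 45 min at room temperature, Kinase-Glo Plus luminescence was read, normalized and curve-fitted.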
Shiga inhibitor = inhibitors of Shiga toxin in Vero cells; actives 9.2% (n = 290,000); inhibition, % at 38.7 µM; AID 2315; Vero cells, Shiga toxin protein synthesis inhibition reporter; in the data active means inhibition mostly above about 28%, no sharp cut-off; inactive means mostly below about 43%; further: 0% is about no effect
RE007 growth inh = less growth of the S. pombe RE007 Vpr strain; S. pombe RE007 Vpr strain, BacTiter-Glo ATP luminescence, 24 h; Potency, µM (titrated, usually from 92.2 µM), for the others: top-dose activity change, negative = less growth, usual class: inhibitors; actives 0.21% (n = 360,000); active means well fitted falling curve with a large enough effect; inconclusive means small, poorly fitted or top-dose-only effect; inactive means no such curve, though single readings can be large or run the other way; further: potency means the concentration at half of the fitted maximal effect; on the % scale 0 is the no-effect control and ±100 the full control effect; nearly all actives have a fitted effect of over 50% in size
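Fission yeast RE007 carrying one integrated HIV-1 vpr copy, seeded at OD 0.01 in PMG+AL medium with 23 nL pinned compound. Grown 24 h at 30 degrees; viability read by BacTiter-Glo luminescence after 5 min.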
* hit, by the source's call; ? = inconclusive; / = no result shown; + = active, no number; [ ] = dose if it differs, or a comment. Unless noted, the call rests on the fitted dose curve; in most records, active means well fitted curve in the direction sought with a large enough effect; inconclusive means small, poorly fitted or top-dose-only effect, or another doubt; inactive means no such curve, though single readings can be large; an effect the other way counts as inactive or inconclusive.

SMILES	FBPA Giardia inh	LmPK inh	Cycloheximide cs	Tb PYK inh	Shiga inhibitor	RE007 growth inh
COc1ccc(C(=O)OCC(=O)c2c[nH]c3ccccc23)cc1OC	/	/	/	1%	/	-15%
CCOc1ccc(CCNC(=O)CCc2c(C)nc3c(c(C)nn3-c3ccccc3)c2C)cc1OCC	/	/	/	-2%	/	/
Cn1cc(CCNCc2cn[nH]c2-c2ccc(-c3ccccc3)cc2)cn1	2%	8%	31*	-1%	54*	-18%
CCOc1ccc2nc(NC(=O)CSCC(=O)Nc3cc(C)on3)sc2c1	/	/	/	-7%	/	7%
Cc1csc(NC(=O)Cc2ccc(Cl)cc2)n1	/	/	/	0%	/	4%
CNc1ncc(C(=O)c2ccc(Cl)cc2)s1	-1%	2%	35*	6%	69*	-21%
O=C(CSc1n[nH]c(-c2ccccc2)n1)N1CCN(c2ccccc2F)CC1	/	/	/	-12%	/	/
COC(=O)c1ccccc1NC(=O)Nc1ncccc1C	0%	-3%	-3	2%	-14	20%
Cc1cccc(OCC(=O)Nc2cccc(O)c2)c1	1%	1%	30*	-7%	+	-6%
COc1cc(OC)cc(C(=O)Nn2cnnc2)c1	2%	0%	-3	-2%	-2	-2%
Oc1cccc(NC(=S)Nc2ccc(SC(F)F)cc2)c1	-5%	0%	21*	-2%	20	-4%
Cc1cc(N/N=C/c2ccc(N(C)C)cc2)nc(NCc2ccccc2)n1	4%	3%	-2	1%	15	1%
CCN(CC)c1ccc(/C=C(\C#N)C(=O)NCc2ccco2)cc1	-1%	-4%	36*	/	43*	/
CCN(C(=O)c1cc2c(=O)n3ccccc3nc2s1)C1CCCCC1	0%	3%	18	1%	44*	14%
CC(=O)C1=C(C)NC(SCC(=O)Nc2nc3ccccc3s2)=C(C#N)C1c1ccc(Cl)cc1 (configuration not stated)	2%	-3%	22*	-19%	-9	3%
O=C(CCl)Nc1ccc(Oc2cnc3ccccc3n2)cc1	0%	0%	30*	2%	46	9%
Cc1nn(C)c(=O)n1-c1ccccc1	4%	11%	-3	3%	-14	9%
COC(=O)c1ccccc1NC(=O)Nc1cc(C)ccn1	3%	-1%	2	2%	-5	-15%
O=C(c1ccco1)N1CCN(c2cc(N3CCOCC3)c(F)cc2[N+](=O)[O-])CC1	0%	5%	-5	-5%	-2	-7%
N#CCCn1c(=O)cnc2cnc(N3CCNCC3)nc21	0%	/	/	-4%	/	/
COc1ccc(OCC(=O)O/N=C(\N)Cc2ccc(Cl)cc2Cl)cc1	-1%	1%	-3	-2%	-8	-15%
O=C(CSc1ccc2ccccc2n1)N/N=C/c1ccc(O)cc1	-3%	7%	11*	1%	11	0%
COc1cccc(NC(=O)c2ccc(NC(=O)C(C)C)cc2)c1	-2%	-28%	23*	-8%	52*	0%
CCS(=O)(=O)c1ncc(Cl)c(C(=O)N2CCN(c3cccc(Cl)c3)CC2)n1	/	/	/	-11%	/	/
NS(=O)(=O)c1ccc(NC(=O)c2ccccc2Cl)cc1	-1%	1%	1	4%	-7	-17%
SMILES	FBPA Giardia inh	LmPK inh	Cycloheximide cs	Tb PYK inh	Shiga inhibitor	RE007 growth inh
CC(=O)N1CCc2cc(S(=O)(=O)C(C)CC(=O)Nc3ccc(OC(F)(F)F)cc3)ccc21 (configuration not stated)	6%	7%	29*	-4%	16	6%
O=[N+]([O-])c1ccc(-c2csc(Nc3ccccc3)[n+]2Cc2ccccc2)cc1	1%	-6%	33*	-16%	29*	-8%
C/C(CC(=O)Nc1cccc(C(F)(F)F)c1)=N\NC(=O)c1cnccn1	-5%	0%	26*	1%	53*	16%
O=C(Nc1ccc2c(c1)CCC2)c1cnc(Cl)c(Cl)c1	-4%	-6%	67*	-3%	103*	5%
COc1cc(OC)cc(C(=O)Nc2cccc(NC(=O)c3ccccc3)c2)c1	9%	-1%	-2	1%	1	-10%
Cc1cc(=O)oc(C)c1C(=O)OCC(=O)c1ccc(Cl)cc1	/	1%	35*	4%	80*	-2%
O=[N+]([O-])c1ccccc1CSc1ccccn1	3%	2%	11	7%	53*	?
Cc1ccc(CN2C(=O)C3(c4ccccc42)N(c2cccc(F)c2)C(=O)CS3(=O)=O)cc1 (configuration not stated)	/	/	/	1%	/	/
CC[C@H]1C2=C3C(CC[C@H]4C(OCc5ccc(F)cc5C(F)(F)F)OC[C@](C)([C@@H]34)N(C(=O)OC(C)(C)C)C2)C2COC(=O)OCC21 (some centres not stated)	-7%	/	/	/	/	/
CC(C)(C)c1cc(NC(=O)COC(=O)c2ccccc2O)n(-c2ccccc2)n1	/	/	/	-10%	/	7%
O=C(c1ccc(C(F)(F)F)cc1)C1CCCN(C(=O)Cn2cncn2)C1 (configuration not stated)	5%	1%	-2	9%	-8	-17%
O=P(O)(O)C(O)(Cc1cnc2ccccn12)P(=O)(O)O	/	/	/	1%	/	/
CCn1nccc1C(=O)Nc1ccc(C)c(C)c1	-1%	-22%	34*	1%	62*	-27%
CC1(C)Oc2ccc(NC(=O)c3ccco3)cc2O1	/	-23%	32*	4%	91*	-16%
CCOC(=O)c1sc(NC(=O)CSc2nccc(C)n2)nc1C	7%	3%	1	5%	23	8%
Cc1ccc(-c2cn(-c3ccccc3)c(SCC(N)=O)n2)cc1C	-5%	1%	37*	4%	43*	-8%
CCOC(=O)CNc1c(-c2ccc(OC)cc2)nc2ccc(Cl)cn12	?	1%	20*	2%	36*	-19%
Cn1c(NC(=O)/C=C\c2ccccc2)cc(=O)n(C)c1=O	2%	-11%[11.5 µM]	36*	-1%	80*	-2%
CN(C)c1ccc(-c2cc(NCc3cccnc3)ncn2)cc1	-8%	/	/	/	/	/
CCc1sc(C(=O)Nc2cccc(C(C)=O)c2)cc1C	-19%	-4%	28*	-1%	16	-11%
COC1CC2CCC(C)[C@](O)(O2)C(=O)C(=O)N2CCCCC2C(=O)OC(C(C)CC2CCC(O)C(OC)C2)CC(=O)C(C)/C=C(/C)C(O)C(OC)C(=O)C(C)CC(C)C=CC=C/C=C\1C (some centres not stated)	/	/	/	7%	/	/
CCc1ccc(C(=O)COC(=O)C(CCSC)NC(=O)c2ccccc2)cc1 (configuration not stated)	10%	7%	22*	-1%	+	-3%
C/C=C/C(=O)[C@@H](C)[C@@H](/C=C/C[Si](C)(C)C)c1ccccc1	2%	/	8	/	12	/
Cc1cc(-n2c(C)cc(C(=O)COc3cccnc3[N+](=O)[O-])c2C)no1	/	/	/	-8%	/	-7%
Cc1ccc(NC(=O)CSc2ncccc2C(=O)Oc2cccc([N+](=O)[O-])c2)cc1Cl	-4%	-8%	11	-1%	75*	13%
O=C(NC1CCCC1)c1cc(-c2ccc(Cl)c(Cl)c2)on1	-8%	5%	27*	0%	45*	18%
CCOC(=O)/C=C/C(=O)OCC(=O)N1CCN(C(=O)c2ccco2)CC1	/	-1%	9.0*	-1%	27	-5%
